Lassa entry inh = qHTS for Inhibitors of binding or entry into cells for Lassa Virus. Lassa virus pseudotype entry inhibition, cell reporter. Potency, µM (doses to about 37.9 µM), for inactives: at the top dose activity change, negative = inhibition, usual class: inhibitors. 300,000 tested, 1.2% active; calls by dose curve; tested in HEK293 cells; further: potency means the concentration at half of the fitted maximal effect; on the % scale 0 is the no-effect control and ±100 the full control effect; nearly all actives have a fitted effect of over 50% in size
Marburg entry inh = qHTS for inhibitors of binding or entry into cells for Marburg Virus; Marburg virus pseudotyped entry inhibition, cell reporter; Potency, µM (highest dose often 37.8 µM), for the others: at the top dose activity change, negative = inhibition, most hits filed as inhibitors; 300,000 tested, 1.8% active; calls by dose curve; tested in HEK293 cells; further: potency means the concentration at half of the fitted maximal effect; on the % scale 0 is the no-effect control and ±100 the full control effect
AMA1 RON2 block = qHTS for Inhibitors of AMA1-RON; Towards Development of Antimalarial Drug Lead: Primary Screen | Potency, µM (highest dose often 58.2 µM), without a hit: top-dose activity change, negative = inhibition, usual class: inhibitors | 360,000 tested, 0.2% active | AlphaScreen AMA1-biotinylated RON2 peptide binding | AID 720542, 2013 | Plasmodium falciparum AMA1 (3D7) - RON2 peptide interaction; active means well fitted inhibition curve with a large enough effect; inconclusive means small, poorly fitted or top-dose-only effect; inactive means no such curve, though single readings can be large or run the other way;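 further: potency means the concentration at half of the fitted maximal effect; 0% = vehicle wells and -100% = peptide control; nearly all actives have a fitted effect of over 45% in size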
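AMA1 (3D7) with his tag at 25 nM final met compounds first, then biotinylated RON2 peptide at 25 nM; detection used donor plus acceptor beads, 10 µg/mL apiece, read by AlphaScreen after 30 min at room temperature.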
Cycloheximide cs = Cycloheximide Counterscreen for Small Molecule Inhibitors of Shiga Toxin; cell reporter, cycloheximide protein synthesis inhibition counterscreen; 300,000 tested, 12% active; max response, %; in the data active means max response mostly above about 13%, no sharp cut-off; inactive means mostly below about 14%; further: read at 38.3 µM for the half of the compounds with a filed dose; 0% is about no effect
Shiga inhibitor = A qHTS for Small Molecule Inhibitors of Shiga Toxin; inhibition, % at 38.7 µM; 290,000 tested, 9.2% active; Vero cells, Shiga toxin protein synthesis inhibition reporter; in the data active means inhibition mostly above about 28%, no sharp cut-off; inactive means mostly below about 43%; further: 0% is about no effect
Active calls of the source: *; ? = inconclusive; . = no result shown; [ ] = remark or other dose. The entries come from a sample that favours hits as a whole.

SMILES | Lassa entry inh | Marburg entry inh | AMA1 RON2 block | Cycloheximide cs | Shiga inhibitor
COc1ccc(CCN(C)C(=O)COc2ccc(C(=O)c3ccccc3)cc2)cc1OC | 9% | -3% | -1% | . | .
Fc1ccc(/C=N/Nc2cc(N3CCOCC3)ncn2)cc1 | ? | ? | -6% | 9 | -4
Cc1ccc(COc2ccsc2C(=O)NN)cc1 | 3% | -1%[46.1 µM] | 9% | 17 | 28
CN(C(=O)COC(=O)CSc1ccccc1)c1c(N)n(Cc2ccccc2)c(=O)[nH]c1=O | . | . | -5% | . | .
c1ccc2c(c1)ccc1ccccc12 | . | . | 14% | . | .
COc1ccccc1CNC(=O)CN1C(=O)NC2(CCCCCC2)C1=O | -8% | ? | -3% | . | .
COc1cc(NC(=S)NCC2CCCO2)c(OC)cc1Cl (stereo not drawn) | . | . | -10% | -1 | -3
CC(=O)Nc1c(O)[nH]c2ccccc12 | 6% | 24% | -5% | -2 | 13
CC1=NC(=O)C(N=Nc2cccc(C(=O)O)c2)N1c1ccccc1 (stereo not drawn) | 2.3µM* | 2.6µM* | 7% | 35* | 104*
CC(=O)c1sc(N/N=C\c2cccc(Br)c2)nc1C | 14µM* | ? | 38% | 67* | 85*
COc1ccc(Cn2c(O)c(/C=N/NC(=O)c3ccccc3O)c(=O)[nH]c2=O)cc1 | -2% | 2%[46.1 µM] | 66% | 13* | 20
CCCc1noc(-c2ccc(-c3ccccc3)cc2)n1 | 5% | ? | 5% | 66* | 146*
COc1ccc(/C=C2\SC(=S)N(NC(=O)c3csc4c3CCCC4)C2=O)cc1 | 14% | 8% | -8% | -2 | 7
COc1ccc(-c2cc(=O)oc3cc(OC(C)C(=O)NCCCn4ccnc4)ccc23)cc1 (stereo not drawn) | . | . | -4% | -1 | -9
CC(CNC(=O)CCc1ccccc1)NC(=O)CCc1ccccc1 (stereo not drawn) | -1% | 7%[46.1 µM] | -4% | . | .
O=C(N/N=C1/CN2CCC1CC2)c1cccc(O)c1 | 4% | -2% | 2% | 36* | 70*
O=C(Nc1ccc2c(c1)OCO2)c1ccc(=O)[nH]n1 | . | . | -1% | 18* | 52*
O=C(NCCCc1ccccc1)c1cccs1 | 22% | ? | 6% | 34* | 55*
Oc1ccc(N=Nc2n[nH]c(-c3ccc(Br)cc3)n2)cc1 | ? | ? | 32% | 20* | 24
Cc1cccc(NC(=S)N/N=C/c2ccc([N+](=O)[O-])s2)c1 | 16µM* | ? | -24% | 19 | 32*
CCCCCCCCN1N=N[C@H]2[C@H]1[C@@H]1C[C@H]2N(C(=O)OC(C)(C)C)O1 | . | . | -3% | . | .
COc1ccc(N2CC(C)(C)[C@H](CC(=O)Nc3ccccc3)C2=O)cc1 | . | . | 7% | . | .
CCCN(CCC)CCNC(=O)c1cc2c(-c3ccc(Cl)cc3)nn(C)c2s1 | 1%[46.1 µM] | 4µM* | -10% | -1 | -3
CN(C)CCCOc1c2ccccc2n(Cc2ccccc2)[n+]1[O-] | . | . | . | -3 | -12
CCCc1cc2c(cc1NC(=O)c1ccc(C(C)(C)C)cc1)OCO2 | -6% | ? | ? | 22* | 29*
SMILES | Lassa entry inh | Marburg entry inh | AMA1 RON2 block | Cycloheximide cs | Shiga inhibitor
COc1ccc(-c2cc(C(=O)NCc3ccccc3)no2)cc1OC | 15% | 1% | 0% | -3 | -2
COc1cc(OC)c(OC)cc1/C=C1\CC(C)C/C(=C\c2cc(OC)c(OC)cc2OC)C1=O (stereo not drawn) | . | . | 32µM* | -1 | 4
COc1ccc2c(c1)c1c(c(=O)n(-c3cccc(Cl)c3)c(=O)n1CC(=O)NCC1CCCO1)n2C (stereo not drawn) | 11%[46.1 µM] | . | . | . | .
O=P(O)(Cc1ccccc1)Cc1ccccc1 | 6%[46.1 µM] | -8%[46.1 µM] | 4% | -1 | .
CCC1C/C(=C\c2cc(OC)c(OC)cc2OC)C(=O)/C(=C/c2cc(OC)c(OC)cc2OC)C1 (stereo not drawn) | . | . | 22µM* | 3 | -4
O=C(COc1ccccc1)Nc1nc(-c2cccnc2)cs1 | . | . | 2% | . | .
Cc1ccc(/C=C/c2onc(C)c2S(=O)(=O)N2CCC(C(=O)N3CC(C)Oc4ccccc43)CC2)cc1 (stereo not drawn) | 0%[46.1 µM] | . | . | . | .
Cc1nc2ccc(NC(=O)Cc3ccccc3F)cc2s1 | . | ? | -3% | 58* | 103*
COc1cc2c(cc1OC)CN(C(=O)Cc1c(F)cccc1Cl)CC2 | -10% | -8%[46.1 µM] | -7% | -2 | -11
C=CCNC(=O)C1CC2Cn3c(nc4cc5ccccc5cc43)C2N1C (stereo not drawn) | . | . | 4% | 41* | 38*
COc1cccc(Nc2ccc(Nc3cccc(OC)c3)nn2)c1 | -14% | 0% | -14% | -3 | -4
O=C1C(=O)N(Cc2ccncc2)C(c2cccc(O)c2)/C1=C(\O)c1ccc2c(c1)OCCO2 (stereo not drawn) | . | . | 14% | 32* | 78*
C=CCNCc1cccn1-c1ccccc1 | 0% | -8% | ? | -3 | -7

Screening data: PubChem BioAssay, National Center for Advancing Translational Sciences (NCATS)
